Measured values taken from the supplement of paper PMC8728848.
The entries come from a sample that favours the strongest signals as a whole.

Legend:
Experiment in all cases: glycan array binding signal (z-score within array); higher = stronger binding
Conditions in all cases: glycan notation: IUPAC condensed, linker removed
GalNAc(a1-3)Gal = target: GalNAc(a1-3)Gal
In short: (§1)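 Negative Z-scores can be read as non-binding. The Z-score is calculated within each array and then averaged across arrays of one protein sequence at different concentrations or buffers and across linkers. Arrays, 3228 in all, were curated from the Consortium for Functional Glycomics database and kept only where the protein sequence was available.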

Glc(a1-4)Glc = target: Glc(a1-4)Glc
In short: as §1

GlcA(b1-3)Gal = target: GlcA(b1-3)Gal
In short: as §1

[1] = target: GlcNAc(a1-4)Gal(b1-4)GlcNAc(b1-3)Gal(b1-4)Glc
In short: as §1

[2] = target: GlcNAc(a1-6)Gal(b1-4)GlcNAc
In short: as §1

[3] = target: GlcNAc(b1-2)[GlcNAc(b1-4)]Man(a1-3)[GlcNAc(b1-4)][GlcNAc(b1-2)[GlcNAc(b1-6)]Man(a1-6)]Man(b1-4)GlcNAc(b1-4)[Fuc(a1-6)]GlcNAc
In short: as §1

[4] = target: GlcNAc(b1-4)GlcNAc(b1-4)GlcNAc
In short: as §1

[5] = target: GlcNAc(b1-4)GlcNAc(b1-4)GlcNAc(b1-4)GlcNAc(b1-4)GlcNAc
In short: as §1

Neu5Ac(a2-3)Gal = target: Neu5Ac(a2-3)Gal
In short: as §1

[6] = target: Neu5Ac(a2-3)Gal(b1-3)GlcNAc(b1-2)Man(a1-3)[Neu5Ac(a2-3)Gal(b1-3)GlcNAc(b1-2)Man(a1-6)]Man(b1-4)GlcNAc(b1-4)GlcNAc
In short: as §1

[7] = target: Neu5Ac(a2-3)Gal(b1-3)]Neu5Ac(a2-3)Gal(b1-4)]GlcNAc
In short: as §1

[8] = target: Neu5Ac(a2-3)Gal(b1-4)GlcNAc(b1-2)[Neu5Ac(a2-3)Gal(b1-4)GlcNAc(b1-4)]Man(a1-3)[GlcNAc(b1-4)][Neu5Ac(a2-3)Gal(b1-4)GlcNAc(b1-2)[Neu5Ac(a2-3)Gal(b1-4)GlcNAc(b1-6)]Man(a1-6)]Man(b1-4)GlcNAc(b1-4)GlcNAc
In short: as §1

[9] = target: Neu5Ac(a2-3)Gal(b1-4)GlcNAc(b1-3)Gal(b1-4)GlcNAc(b1-3)GalNAc
In short: as §1

[10] = target: Neu5Ac(a2-3)Gal(b1-4)[Fuc(a1-3)]GlcNAc(b1-3)GalNAc
In short: as §1

[11] = target: Neu5Ac(a2-3)[GalNAc(b1-4)]Gal(b1-4)Glc
In short: as §1

[12] = target: Neu5Ac(a2-6)Gal(b1-4)GlcNAc(b1-2)Man(a1-3)[Gal(b1-4)GlcNAc(b1-2)Man(a1-6)]Man(b1-4)GlcNAc(b1-4)GlcNAc
In short: as §1

[13] = target: Neu5Ac(a2-6)Gal(b1-4)GlcNAc(b1-2)Man(a1-3)[Neu5Ac(a2-6)Gal(b1-4)GlcNAc(b1-2)Man(a1-6)]Man(b1-4)GlcNAc(b1-4)[Fuc(a1-6)]GlcNAc
In short: as §1

[14] = target: Neu5Ac(a2-6)Gal(b1-4)GlcNAc(b1-2)Man(a1-6)Man(b1-4)GlcNAc(b1-4)GlcNAc
In short: as §1

[15] = target: Neu5Ac(a2-6)Gal(b1-4)GlcNAc(b1-2)[Neu5Ac(a2-6)Gal(b1-4)GlcNAc(b1-6)]Man(a1-6)[Neu5Ac(a2-6)Gal(b1-4)GlcNAc(b1-2)Man(a1-3)][GlcNAc(b1-4)]Man(b1-4)GlcNAc(b1-4)GlcNAc
In short: as §1

[16] = target: Neu5Ac(a2-6)Gal(b1-4)GlcNAc(b1-3)Gal(b1-4)GlcNAc(b1-3)Gal(b1-4)GlcNAc(b1-2)Man(a1-3)[Neu5Ac(a2-6)Gal(b1-4)GlcNAc(b1-3)Gal(b1-4)GlcNAc(b1-3)Gal(b1-4)GlcNAc(b1-2)Man(a1-6)]GalNAc
In short: as §1

[17] = target: Neu5Ac(a2-6)Gal(b1-4)GlcNAc(b1-3)GalNAc
In short: as §1

[18] = target: Neu5Ac(a2-6)GalNAc(b1-4)GlcNAc6S
In short: as §1

[19] = target: Neu5Ac(a2-8)Neu5Ac(a2-3)[Gal(b1-3)GalNAc(b1-4)]Gal(b1-4)Glc
In short: as §1

[20] = target: Neu5Ac(a2-8)Neu5Ac(a2-8)Neu5Ac(a2-3)Gal(b1-4)Glc
In short: as §1

[21] = target: Neu5Gc(a2-3)Gal(b1-3)GlcNAc
In short: as §1

[22] = target: Neu5Gc(a2-8)Neu5Gc(a2-3)Gal(b1-4)GlcNAc
In short: as §1

B1: SP15308B-bot-339-22-339 (Bacteroides ovatus) (protein)
chain: NEWEDEQYEQYVSFKAPIASGSDGVTTIYVRYKDNGKVTYQLPIIVSGSTVNSQDRDIHIAVDKDTLKTLNIERFSLYRPELWYTEMEEDKYEFPETVHIPAGSCVELLNIDFNLQDIDMLEKWVLPLTIVDDGSYAYQSHPRKNYAKALLKVVPFNNYSGSYTASSMKVYTYINGKPDTNARTTDKRTGYVVDNNSIFFYAGLINEDMDKDMRKKYKINVHFKEDGTLDMKQDDPSNEMEFELIGTPTYSSTSVMDATRPYLERRYVQIMFEYDFQDFTYGGSGTEVIPIKYRVAGSMTLLRNINTQIPDEDQQIEW
glycan array binding signal (z-score) (GalNAc(a1-3)Gal): 3.52 | glycan array binding signal (z-score) (Glc(a1-4)Glc): 0.066 | glycan array binding signal (z-score) (GlcA(b1-3)Gal): 0.229 | glycan array binding signal (z-score) [1]: -0.022 | glycan array binding signal (z-score) [2]: -0.154 | glycan array binding signal (z-score) [3]: -0.263 | glycan array binding signal (z-score) [4]: -0.544 | glycan array binding signal (z-score) [5]: -0.482 | glycan array binding signal (z-score) (Neu5Ac(a2-3)Gal): -0.692 | glycan array binding signal (z-score) [6]: -0.211 | glycan array binding signal (z-score) [7]: -0.519 | glycan array binding signal (z-score) [8]: -0.547 | glycan array binding signal (z-score) [9]: -0.308 | glycan array binding signal (z-score) [10]: 2.38 | glycan array binding signal (z-score) [11]: -0.526 | glycan array binding signal (z-score) [12]: 0.001 | glycan array binding signal (z-score) [13]: 1.73 | glycan array binding signal (z-score) [14]: -0.086 | glycan array binding signal (z-score) [15]: -0.729 | glycan array binding signal (z-score) [16]: 0.664 | glycan array binding signal (z-score) [17]: -0.409 | glycan array binding signal (z-score) [18]: -0.231 | glycan array binding signal (z-score) [19]: -0.005 | glycan array binding signal (z-score) [20]: -0.189 | glycan array binding signal (z-score) [21]: -0.652 | glycan array binding signal (z-score) [22]: -0.454
